# Test results as given in PubChem BioAssay (NCI).
# The panel holds about 83,000 compounds, 20% with a hit somewhere; the sample as a whole holds those more often.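 Treatment: one concentration, 48 hours, 96-well format. Scoring: percent growth, with anything below 10 considered active.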 Values without a mark were called inactive. The source made the active and inactive calls.
# Legend:
# Test in all cases: NCI-60 one-dose screen, 48 h (100 = growth as untreated, 0 = no growth, -100 = all killed)
# Settings in all cases: 10 µM unless noted
# DU-145 prostate = system: DU-145 prostate
# K-562 leukemia = system: K-562 leukemia
# MALME-3M melanoma = system: MALME-3M melanoma
# MDA-MB-231 breast = system: MDA-MB-231 breast
# RXF 393 renal = system: RXF 393 renal
# SF-268 CNS = system: SF-268 CNS
# SF-295 CNS = system: SF-295 CNS
# SF-539 CNS = system: SF-539 CNS
# UACC-257 melanoma = system: UACC-257 melanoma
# HCT-15 colon = system: HCT-15 colon
# HT29 colon = system: HT29 colon
# SNB-75 CNS = system: SNB-75 CNS
# SNB-19 CNS = system: SNB-19 CNS
# U251 CNS = system: U251 CNS
# PC-3 prostate = system: PC-3 prostate
# SK-MEL-5 melanoma = system: SK-MEL-5 melanoma
# UACC-62 melanoma = system: UACC-62 melanoma
# LOX IMVI melanoma = system: LOX IMVI melanoma
# SK-MEL-28 melanoma = system: SK-MEL-28 melanoma
SMILES,growth (DU-145 prostate),growth (K-562 leukemia),growth (MALME-3M melanoma),growth (MDA-MB-231 breast),growth (RXF 393 renal),growth (SF-268 CNS),growth (SF-295 CNS),growth (SF-539 CNS),growth (UACC-257 melanoma),growth (HCT-15 colon),growth (HT29 colon),growth (SNB-75 CNS),growth (SNB-19 CNS),growth (U251 CNS),growth (PC-3 prostate),growth (SK-MEL-5 melanoma),growth (UACC-62 melanoma),growth (LOX IMVI melanoma),growth (SK-MEL-28 melanoma)
COc1c(O[C@@H]2OC(CO)[C@H](O)[C@H](O)C2O)cc2oc3cc(O)c(CC=C(C)C)c(O)c3c(=O)c2c1CC=C(C)C (stereo partly specified),104%,68.5%,104%,68.5%,110%,92.1%,93.2%,107%,91.3%,97.9%,93.6%,93.9%,96.1%,77.9%,73.8%,97.8%,83.8%,85.2%,106%
C=C1C(=O)O[C@H]2[C@H]1CC/C(CNC(=O)/C=C/c1cc(OC)c(OC)c(OC)c1)=C\CC[C@@]1(C)O[C@@H]21,7.86% (active),-9.87% (active),-36.6% (active),5.65% (active),-88% (active),28.1%,50.4%,-36% (active),-26.1% (active),1.96% (active),-66.4% (active),46.9%,46.9%,25.9%,37.1%,20.6%,-36.3% (active),-88% (active),-32.7% (active)
CN1CCN(Cc2ccc(NC(=O)c3cncc(C#Cc4c(N)ncc5ccccc45)c3)cc2C(F)(F)F)CC1,-95.6% (active),-37% (active),-84.8% (active),-88.7% (active),-97% (active),-65.1% (active),-59.9% (active),-97% (active),-72.2% (active),-71.7% (active),-70.1% (active),-94.4% (active),-82% (active),-98.7% (active),-57.8% (active),-91.9% (active),-93.8% (active),-94.3% (active),-83.2% (active)
COc1cc2c(cc1OC)CC[N+](CCC[N+](C)(C)C)=C2,108%,111%,89%,115%,113%,91.7%,97%,98%,100%,101%,88.5%,80.2%,110%,98.9%,83.9%,104%,110%,99.3%,98.7%
C=C(C[n+]1ccccc1)[C@@H]1CC[C@]2(C(=O)OC)CC[C@]3(C)[C@H](CC[C@@H]4[C@@]5(C)CCC(=O)C(C)(C)[C@@H]5CC[C@]43C)[C@@H]12,101%,57.8%,75.2%,85.9%,99%,90.3%,103%,93.7%,53.4%,104%,78%,83.9%,73.8%,82.8%,68%,80.2%,51.8%,93.7%,69%
O=C1NCCN1/N=C/c1c(Cl)n(Cc2ccc(Cl)cc2)c2ccccc12,89.4%,65.2%,150%,73.9%,69.4%,104%,74.2%,87.2%,64.6%,93.3%,111%,94.4%,107%,75.5%,89%,68%,53.5%,72.7%,112%
O=C(O)/C=C\C(=O)Nc1ccc2c(c1)Cc1cc(F)ccc1-2,111%,104%,98.9%,112%,114%,96%,96.4%,94.9%,115%,100%,96.3%,86%,103%,106%,97.3%,101%,103%,96.4%,105%
O=[N+]([O-])c1ccc(N/N=C\c2cc(Cl)ccc2O)nc1,39.4%,17.8%,25.6%,48.8%,50.2%,33.3%,29.9%,29.8%,30.2%,26%,50.9%,70.1%,44.8%,33%,24.5%,4.09% (active),11.2%,22.6%,55.3%
CCN(CC)CCOc1ccc(/C(=C(\C)Cc2ccc(OC)cc2)c2ccc(O)cc2)cc1,53.4%,-56.7% (active),-76.7% (active),24%,6.99% (active),47.9%,-25.3% (active),-50.8% (active),-62.9% (active),5.11% (active),-70.5% (active),25.1%,26.6%,-30.3% (active),15.2%,-96.4% (active),-70.7% (active),-64.9% (active),-71% (active)
O=C(/C=C/c1ccco1)Nc1ncc(Cc2ccc(F)cc2)s1,19%,10.8%,59%,45.5%,12.7%,54.9%,11.7%,-21.3% (active),45.2%,15.3%,7.2% (active),19.9%,48%,22.6%,30.2%,25.9%,16.8%,28.9%,48%
CCCCCCCCNC(=O)[C@@H](N)CSCOC(C)=O,87.6%,71.8%,114%,91.9%,124%,-31.5% (active),102%,79.9%,110%,99.5%,89.4%,-17.3% (active),90.8%,102%,75.9%,48.7%,70%,44.4%,99.6%
CCN1C(=O)N(CC)C2C1NN=c1s/c(=C\c3ccc(F)cc3)c(=O)n12 (stereo unspecified),-11.2% (active),8.05% (active),49.9%,24.1%,5.29% (active),53.3%,13.6%,-14.9% (active),56%,13.9%,3.48% (active),-1.81% (active),28%,9.98% (active),–,16.8%,28.8%,20%,63%
COC(=O)[C@H](C)NC(=O)[C@@H]1CCCN1C(=O)CNC(=O)[C@H](C)N,105%,101%,86.7%,106%,108%,97%,100%,106%,103%,97.4%,104%,78.3%,98.6%,103%,102%,101%,88.8%,96.3%,118%
Cc1nn(-c2ccccc2)c(Oc2ccccc2)c1/C=N/NC(=O)Cn1c(=O)sc2ccccc21,76.1%,25.2%,52.7%,53.6%,70.6%,55%,45.3%,71.4%,66.1%,56.7%,46.8%,48.6%,61.1%,51.3%,44.5%,-47.7% (active),52.1%,48.7%,87.5%
O=C(/C=C\c1ccc(O)c(O)c1)c1ccccc1O,94.4%,73.4%,97.4%,69.3%,42.8%,69.5%,99.7%,59.3%,86.1%,46%,90.8%,76.9%,81.4%,–,76.7%,77.2%,72.6%,75.1%,94.9%
O=c1ccc2nc(-c3ccccc3)nn(-c3ccccn3)c-2c1,105%,-24.3% (active),50.1%,91.1%,26.8%,96.6%,103%,99.5%,72.3%,33.9%,-46.5% (active),106%,102%,–,83.5%,76.6%,93.4%,49.6%,87.2%
